A number with no mark means an inactive call. For some assays here: Results with a measured potency or affinity are listed apart. The source made the active and inactive calls. Unless noted, how the calls were made is not given here.

The nature of assay [1]: antimalarial activity against Dd2 strain (AID 2302;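 active means growth inhibition above 50% at the single 2 µM test dose, taken to imply half-maximal potency below 2 µM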;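 further: 0% = DMSO untreated growth and 100% = chloroquine plus artemisinin killed control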). To be noted: P. falciparum Dd2 in RBCs, LDH growth readout, 72 h; at 2 µM; hits give high values.
Assay [2] is described as follows: human hepatoma cell viability loss – ATP luminescence, cytotoxicity control for P. falciparum antimalarial project, primary screen (AID 2303;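 active means inhibition above 50%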;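 further: 0% = DMSO wells and 100% = digitonin-killed cells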). Conditions: HepG2 viability, 24-48 h, at 10 µM, hits give high values.
Assay [3] concerns the target L-lactate dehydrogenase (Plasmodium falciparum (isolate CDC / Honduras)) (UniProt Q27743). The experiment in a line: PfLDH activity inhibition – cell lysate, 3D7 strain, counter-screen for P. falciparum growth inhibition project (AID 2304).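 Further: 0% = vehicle and 100% = reference inhibitor.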 Conditions: P. falciparum 3D7 crude extract, LDH APAD/NBT absorbance; at 2 µM; hits give high values.
Assay [4] is described as follows: inhibition of 3D7 malaria parasite growth – strain 3D7 (AID 2306).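 Further: 0% = DMSO wells and 100% = chloroquine plus artemisinin control wells.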 To be noted: P. falciparum 3D7 erythrocytic growth, LDH absorbance, 72 h; at 2 µM; hits give high values.
The target of assay [5] is Calcium-dependent protein kinase 1 (Plasmodium falciparum (isolate 3D7)) (UniProt P62344). The experiment in a line: PfCDPK1 kinase inhibitors, biochemical, TCAMS library (AID 1159585; cut-off not given, nearly all actives have IC50 up to about 0.98 µM;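 further: inhibitors leave more ATP so luminescence rises with inhibition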). Conditions: recombinant PfCDPK1, Kinase-Glo ATP depletion luminescence.
Sequence of Calcium-dependent protein kinase 1 (Plasmodium falciparum (isolate 3D7)) (P62344 whole entry, looked up): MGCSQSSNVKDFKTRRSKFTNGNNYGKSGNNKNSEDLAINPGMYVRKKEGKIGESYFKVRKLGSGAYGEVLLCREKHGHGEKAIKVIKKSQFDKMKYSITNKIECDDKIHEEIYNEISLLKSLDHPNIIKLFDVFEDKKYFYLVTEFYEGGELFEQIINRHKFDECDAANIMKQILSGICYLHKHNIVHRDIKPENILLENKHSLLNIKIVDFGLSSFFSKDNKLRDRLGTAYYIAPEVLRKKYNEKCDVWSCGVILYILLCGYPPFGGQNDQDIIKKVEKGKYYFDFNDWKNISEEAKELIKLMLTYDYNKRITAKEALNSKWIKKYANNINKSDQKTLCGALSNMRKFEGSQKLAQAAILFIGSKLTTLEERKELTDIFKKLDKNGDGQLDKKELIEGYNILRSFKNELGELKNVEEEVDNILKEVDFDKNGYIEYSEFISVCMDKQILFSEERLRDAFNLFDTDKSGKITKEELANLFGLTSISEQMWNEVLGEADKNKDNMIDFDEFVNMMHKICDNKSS
Assay [6] deals with Plasmodium falciparum protein kinase 6 (PK6, PF3D7_1337100) (UniProt Q8IDW1). Kind of assay: PfPK6 kinase inhibitors, biochemical, TCAMS library (AID 1159586). Conditions: recombinant PfPK6, Kinase-Glo ATP depletion luminescence.
Sequence of Plasmodium falciparum protein kinase 6 (PK6, PF3D7_1337100) (Q8IDW1 1-305): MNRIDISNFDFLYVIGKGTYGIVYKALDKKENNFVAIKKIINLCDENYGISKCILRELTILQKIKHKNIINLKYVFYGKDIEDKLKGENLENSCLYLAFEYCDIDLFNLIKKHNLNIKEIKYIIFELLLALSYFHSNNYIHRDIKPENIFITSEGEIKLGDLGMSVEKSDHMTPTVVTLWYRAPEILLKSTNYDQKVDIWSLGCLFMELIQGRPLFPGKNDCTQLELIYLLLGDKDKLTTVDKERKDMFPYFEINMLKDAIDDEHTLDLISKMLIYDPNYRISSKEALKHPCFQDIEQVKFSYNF
The target of assay [7] is Protein kinase 7 (PK7), Plasmodium falciparum 3D7 (PF3D7_0213400) (UniProt Q7YTF7). The experiment in a line: inhibition of Plasmodium PK7 catalytic activity – biochemical, TCAMS antimalarial set, Kinase-Glo luminescence (AID 1159587). Conditions: recombinant PfPK7, Kinase-Glo ATP depletion luminescence.
Sequence of Protein kinase 7 (PK7), Plasmodium falciparum 3D7 (PF3D7_0213400) (Q7YTF7 1-343): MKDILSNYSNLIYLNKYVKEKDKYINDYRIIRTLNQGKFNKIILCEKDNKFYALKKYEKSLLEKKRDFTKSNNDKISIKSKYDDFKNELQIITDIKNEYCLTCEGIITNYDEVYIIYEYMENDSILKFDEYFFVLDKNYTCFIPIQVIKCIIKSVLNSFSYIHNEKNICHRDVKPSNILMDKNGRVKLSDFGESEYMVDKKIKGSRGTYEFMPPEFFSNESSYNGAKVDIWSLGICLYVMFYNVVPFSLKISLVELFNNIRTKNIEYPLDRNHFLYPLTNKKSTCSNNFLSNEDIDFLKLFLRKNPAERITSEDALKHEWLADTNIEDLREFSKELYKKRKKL
In assay [8] the target is Calcium-dependent protein kinase 4 (Plasmodium falciparum (isolate 3D7)) (UniProt Q8IBS5). The experiment in a line: PfCDPK4 kinase inhibitors, biochemical, TCAMS library (AID 1159588; cut-off not given, nearly all actives have IC50 up to about 0.91 µM). To be noted: recombinant PfCDPK4, Kinase-Glo ATP depletion luminescence.
Sequence of Calcium-dependent protein kinase 4 (Plasmodium falciparum (isolate 3D7)) (Q8IBS5 whole entry, looked up): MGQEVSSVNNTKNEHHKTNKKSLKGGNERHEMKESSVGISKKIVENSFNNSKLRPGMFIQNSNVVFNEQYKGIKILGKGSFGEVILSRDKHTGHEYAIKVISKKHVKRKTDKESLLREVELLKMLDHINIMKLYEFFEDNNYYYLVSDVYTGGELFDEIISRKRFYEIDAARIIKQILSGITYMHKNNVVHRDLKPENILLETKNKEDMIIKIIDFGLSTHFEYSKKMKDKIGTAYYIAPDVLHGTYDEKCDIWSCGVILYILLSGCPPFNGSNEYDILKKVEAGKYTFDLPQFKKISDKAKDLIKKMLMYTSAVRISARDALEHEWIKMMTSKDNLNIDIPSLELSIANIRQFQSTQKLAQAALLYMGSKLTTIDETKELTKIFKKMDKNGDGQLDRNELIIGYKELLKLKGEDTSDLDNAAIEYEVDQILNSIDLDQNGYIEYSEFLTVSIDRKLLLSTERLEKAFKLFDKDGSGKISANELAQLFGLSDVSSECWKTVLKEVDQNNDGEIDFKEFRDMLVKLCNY

Sequence of L-lactate dehydrogenase (Plasmodium falciparum (isolate CDC / Honduras)) (Q27743 whole entry, looked up): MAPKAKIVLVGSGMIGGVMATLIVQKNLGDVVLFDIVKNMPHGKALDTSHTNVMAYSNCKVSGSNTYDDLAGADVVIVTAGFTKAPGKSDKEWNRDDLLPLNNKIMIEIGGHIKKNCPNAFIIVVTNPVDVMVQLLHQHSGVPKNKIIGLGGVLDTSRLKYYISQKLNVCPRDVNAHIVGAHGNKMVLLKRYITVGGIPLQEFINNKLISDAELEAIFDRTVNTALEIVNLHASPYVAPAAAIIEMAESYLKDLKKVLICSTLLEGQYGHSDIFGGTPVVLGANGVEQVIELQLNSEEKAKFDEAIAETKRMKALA

Consider `OCC1CCN(Cc2ccc(-c3ccc(-c4nc5ccccc5[nH]4)cc3)cc2)CC1`, for which the growth inhibition in assay [1] was 84% (active); in assay [4], 100% (active). Further, the inhibition in assay [2] is 37%; in assay [3], 1%. The outcome in assay [5], in assay [6], in assay [7] and in assay [8] was inactive.
For `O=C(Cc1cccc(Cl)c1)Nc1cccc(-c2c[nH]c3nc(Nc4ccccc4)ncc23)c1`, the growth inhibition in assay [1] is 70% (active); in assay [4], 99% (active). The figures for the inhibition in assay [2] and in assay [3] were 5% and -2%, respectively. Besides, the result in assay [5], in assay [6], in assay [7] and in assay [8] was inactive.
With `Cc1cccc(Cn2c(C(N)=O)nn(-c3ccc([N+](=O)[O-])cc3C#N)c2=S)c1`, the growth inhibition in assay [1] is 48%; in assay [4], 101% (active). Further, the inhibition was 1% in assay [2] and 2% in assay [3]. The outcome in assay [5], in assay [6], in assay [7] and in assay [8] was inactive.
As to `Cc1cc(C(=O)Nc2ccc3c(c2)CCN3C2CCN(Cc3ccc(O)cc3)C2)no1` (configuration not stated), the growth inhibition in assay [1] was 86% (active); in assay [4], 95% (active). For the same molecule, the inhibition was 3% in assay [2] and -1% in assay [3]. The result in assay [5], in assay [6], in assay [7] and in assay [8] was inactive.
Take `Cc1ccc(C)c(Cn2ccc3nc(N)nc(N)c32)c1`: the growth inhibition was 3% in assay [1] and 97% (active) in assay [4]. Also, the results for the inhibition in assay [2] and in assay [3] were 65% (active) and -1%, respectively. Moreover, the outcome in assay [5], in assay [6], in assay [7] and in assay [8] was inactive.
With `N#Cc1ccc2c(c1)CCN(CCC1CCC(NC(=O)c3cccc(-c4ccc(F)cc4)c3)CC1)CC2` (configuration not stated), the growth inhibition in assay [1] is 10%; in assay [4] it was 92% (active). In addition, the inhibition was 32% in assay [2] and -3% in assay [3]. Also, the result in assay [5], in assay [6], in assay [7] and in assay [8] was inactive.
Regarding `CC(C)COc1ccc(Cl)cc1Cc1ccc(-c2nc3ccc(C(F)(F)F)cc3[nH]2)o1`, the growth inhibition in assay [1] is 51% (active); in assay [4], 97% (active). For the same molecule, the inhibition was 14% in assay [2] and 5% in assay [3]. Besides, the result in assay [5], in assay [6], in assay [7] and in assay [8] was inactive.
As for `Cc1[nH]c(C)c(-c2ccc(-c3cccc(C(F)(F)F)c3)nc2)c(=O)c1Br`, the growth inhibition in assay [1] was 96% (active); in assay [4], 97% (active). The inhibition in assay [2] is 28%; in assay [3] it was -4%. Besides, the outcome in assay [5], in assay [6], in assay [7] and in assay [8] was inactive.
As for `O=S(=O)(NCCN1CCCC1)c1cccc(-c2ccc(CNCc3ccsc3)cc2)c1`, the growth inhibition is 31% in assay [1] and 101% (active) in assay [4]. Moreover, the inhibition was 33% in assay [2] and 6% in assay [3]. The result in assay [5], in assay [6], in assay [7] and in assay [8] was inactive.
Take `COc1ccc2nccc([C@@H](O)CN3CCC(NC(=O)/C=C/c4cccc(NC(C)=O)c4)CC3)c2c1`: the growth inhibition in assay [1] was 60% (active); in assay [4] it was 90% (active). Moreover, the inhibition was 5% in assay [2] and 0% in assay [3]. Also, the result in assay [5], in assay [6], in assay [7] and in assay [8] was inactive.
In the case of `COc1ccc2nccc([C@@H](O)CN3CCC(NCc4ccc5c(c4)OCCO5)CC3)c2c1`, the growth inhibition was 92% (active) in assay [1] and 101% (active) in assay [4]. For the same molecule, the inhibition in assay [2] was 9%; in assay [3] it was -4%. The result in assay [5], in assay [6], in assay [7] and in assay [8] was inactive.
`Cn1nc(-c2ccc(CNC3CCc4ccccc43)cc2)c2cnc(NCCN3CCCC3)nc21` (configuration not stated): the growth inhibition was 17% in assay [1] and 99% (active) in assay [4]. The inhibition was 21% in assay [2] and -2% in assay [3]. The outcome in assay [5], in assay [6], in assay [7] and in assay [8] was inactive.
For the molecule `COc1ccc(NC(=O)c2c(NC(=O)c3cccs3)sc3c2CCCC3)cc1`, the growth inhibition is 4% in assay [1] and 97% (active) in assay [4]. Moreover, the inhibition is 4% in assay [2] and 1% in assay [3]. Further, the result in assay [5], in assay [6], in assay [7] and in assay [8] was inactive.
Turning to `C=CCO[C@@H]1O[C@H](COC(c2ccccc2)(c2ccccc2)c2ccccc2)[C@@H](OC(C)=O)[C@H](OC(C)=O)[C@H]1NC(C)=O`, the growth inhibition in assay [1] is 66% (active); in assay [4] it was 93% (active). Further, the inhibition in assay [2] and in assay [3] was -1% throughout. The outcome in assay [5], in assay [6], in assay [7] and in assay [8] was inactive.
`CCc1cn2c3c(cc(C(=O)N[C@@H](Cc4ccccc4)[C@H](O)CNC(C)(C)c4cccc(OC)c4)cc13)N(C)S(=O)(=O)C2`: the growth inhibition is 99% (active) in assay [1] and 98% (active) in assay [4]. Also, the inhibition in assay [2] was 27%; in assay [3], -5%. Besides, the result in assay [5], in assay [6], in assay [7] and in assay [8] was inactive.
Regarding `COc1cccc2c(NN=Cc3cccc([N+](=O)[O-])c3)ccnc12`, the growth inhibition was 47% in assay [1] and 100% (active) in assay [4]. Besides, the inhibition in assay [2] is 12%; in assay [3], -7%. Besides, the outcome in assay [5], in assay [6], in assay [7] and in assay [8] was inactive.
On to `Cc1cccc(Cl)c1Nc1nnc(-c2cccc(C(=O)NC[C@@H]3CC[C@H]4C[C@@H]3C4(C)C)c2)o1`, for which the growth inhibition was 69% (active) in assay [1] and 85% (active) in assay [4]. Further, the inhibition is 2% in assay [2] and -3% in assay [3]. In addition, the result in assay [5], in assay [6], in assay [7] and in assay [8] was inactive.
On to `CCN(CC)c1ccc(C(c2ccc(N(CC)CC)cc2)c2cccc([N+](=O)[O-])c2)cc1`, for which the growth inhibition in assay [1] is 68% (active); in assay [4] it was 91% (active). For the same molecule, the inhibition in assay [2] is 39%; in assay [3], -1%. Besides, the outcome in assay [5], in assay [6], in assay [7] and in assay [8] was inactive.
As for `O=C(Nc1ccc(Cl)cc1)Nc1cccc(-c2cccc(-c3nc4ccc(C(F)(F)F)cc4[nH]3)c2)c1`, the growth inhibition in assay [1] is 97% (active); in assay [4], 99% (active). Moreover, the inhibition in assay [2] was 87% (active); in assay [3], 1%. In addition, the result in assay [5], in assay [6], in assay [7] and in assay [8] was inactive.

These data come from PubChem BioAssay.
